# Assay results: PubChem BioAssay AID1851 (National Center for Advancing Translational Sciences (NCATS), 2009)
# About 4,000 (25%) of roughly 16,000 compounds were called active. About 26% were inconclusive and are not listed. The call rests on the fitted dose curve; in most records, active means well fitted curve in the direction sought with a large enough effect; inconclusive means small, poorly fitted or top-dose-only effect, or effect the other way; inactive means no such curve, though single readings can be large or run the other way. A selection follows.
# Target: Cytochrome P450 2C9 (Homo sapiens) (UniProt P11712)
# Assay: Cytochrome panel assay with activity outcomes
# Details: recombinant CYP, pro-luciferin dealkylation, luminescence, p450-cyp2c9; series mostly up to 57.1 µM
# On the % scale 0 is the no-effect control and ±100 the full control effect.
# Cytochrome P450 2C9 (Homo sapiens), sequence (P11712 whole entry, looked up): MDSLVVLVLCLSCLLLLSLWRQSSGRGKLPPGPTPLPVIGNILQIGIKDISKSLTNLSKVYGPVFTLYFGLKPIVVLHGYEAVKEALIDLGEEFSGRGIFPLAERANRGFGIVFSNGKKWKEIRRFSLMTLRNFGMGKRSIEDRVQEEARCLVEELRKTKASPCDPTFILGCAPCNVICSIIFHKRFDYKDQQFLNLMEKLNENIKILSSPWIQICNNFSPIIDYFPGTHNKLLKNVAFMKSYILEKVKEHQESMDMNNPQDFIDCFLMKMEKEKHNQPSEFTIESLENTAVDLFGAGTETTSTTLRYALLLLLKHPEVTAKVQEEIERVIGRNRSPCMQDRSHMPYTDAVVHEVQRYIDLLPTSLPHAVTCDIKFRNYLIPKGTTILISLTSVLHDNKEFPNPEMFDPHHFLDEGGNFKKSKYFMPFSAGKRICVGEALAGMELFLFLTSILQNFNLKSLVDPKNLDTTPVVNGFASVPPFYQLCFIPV
Structure (SMILES),AC50,"activity, negative = inhibition"
O=C1CC(c2ccc(F)cc2)Cc2nc(NCC3CCCO3)ncc21 (centres undefined),12.6 µM (active),–
O=C(COc1ccc(Cl)cc1)N1CCN(Cc2ccc3c(c2)OCO3)CC1,–,-34.1% [at 25.6 µM] (inactive)
Cc1cc(N)n(-c2ccccc2)n1,inactive,–
C#CCCCO/N=C1/[C@H]2O[C@@H]2[C@@H](O)[C@H]2[C@H]1CCn1c(=O)n([C@@H](CC)c3ccccc3)c(=O)n12,–,4.97% [at 11.4 µM] (inactive)
O=C1c2ccccc2C2=Nc3ccccc3SC(c3ccccc3F)C12 (centres undefined),0.0891 µM (active),–
CO[C@H]1COC(=O)[C@@H](C)COC(=O)[C@@H](COCc2ccccc2)NC(=O)C/C=C\[C@H]1C,–,6.52% [at 11.4 µM] (inactive)
Cc1ccccc1NS(=O)(=O)c1cc(C(=O)Nc2cccc(N(C)S(C)(=O)=O)c2)ccc1C,0.794 µM (active),–
CN(C)c1nc(NCc2ccccc2)nc(N/N=C/c2ccc(Cl)cc2Cl)n1,inactive,–
O=C1C2C3C=CC(C3)C2C(=O)N1/N=C/c1cn(Cc2ccccc2)c2ccccc12 (centres undefined),inactive,–
Cn1nc(C(=O)NC2CCCCC2)c2ccccc2c1=O,7.94 µM (active),–
c1cncc(-c2nc(N3CCNCC3)c3ccccc3n2)c1,–,-1.35% [at 2.29 µM] (inactive)
Clc1ccccc1CSc1nnc(-c2ccncc2)o1,0.447 µM (active),–
CC(=O)NCCNc1ncnc2ccc(-c3ccoc3)cc12,–,6.33% [at 2.29 µM] (inactive)
N#Cc1cc2[nH]c(=O)c(=O)[nH]c2cc1[N+](=O)[O-],inactive,–
CCc1nnc(NC(=O)C2Cc3ccccc3CN2S(=O)(=O)c2ccc(C)cc2)s1 (centres undefined),3.98 µM (active),–
C[C@@H]1[C@H]2CC[C@@H]3[C@@H]4CC=C5C[C@@H](N(C)C)CC[C@]5(C)[C@@H]4CC[C@@]32CN1C,–,11.3% [at 25.6 µM] (inactive)
CCc1nnc(NS(=O)(=O)c2ccc(N=Cc3c(C)[nH]n(-c4ccc(C)cc4)c3=O)cc2)s1,8.91 µM (active),–
C/C(CCN1CCCc2nc(C)c(C)cc21)=N\O[C@@H](C)c1cn([C@H](CO)Cc2ccccc2)nn1,–,-12.1% [at 11.4 µM] (inactive)
COc1ccc(NC(=O)N2CCC3(CC2)CCN(C(=O)c2cccc(F)c2)CC3)cc1,inactive,–
Cc1ncc2c(c1O)COP(=O)(O)OC2,inactive,–
O=C(Cn1ccnc1[N+](=O)[O-])NCCO,inactive,–
COc1cc(/C=C(\C#N)C(=O)c2ccc(O)c(O)c2)cc(I)c1O,0.501 µM (active),–
CCNc1ncc2nc(-c3cn(C)c4ccccc34)c(=O)n(Cc3cccc(OC)c3)c2n1,inactive,–
COC(=O)N1CCC[C@@]2(CCN(c3ncccn3)C2)C1,inactive,–
COCCn1c(=O)c(-c2cn(C)c3ccccc23)nc2cnc(OCc3ccccc3)nc21,inactive,–
Nc1ccc(Sc2cnn(-c3ccccc3)c(=O)c2Cl)cc1,1 µM (active),–
CC(=O)NCCNc1ncnc2ccc(-c3ccccc3C(F)(F)F)cc12,–,5.92% [at 2.29 µM] (inactive)

Structure (SMILES),AC50,"activity, negative = inhibition"
O=c1ccc(Oc2nc(N3CCOCC3)nc(N3CCOCC3)n2)n[nH]1,inactive,–
COc1ccccc1CNc1ncncc1-c1ccc(C(=O)N(C)C)cc1,–,-24.3% [at 2.29 µM] (inactive)
CN(C)Cc1ccc(C(C)(C)C)cc1-c1cc(C(C)(C)C)ccc1CN(C)C,–,4.33% [at 11.4 µM] (inactive)
CNc1cc(-c2ccccc2C)ncn1,–,21.7% [at 2.29 µM] (inactive)
Nc1nc(N)c2[nH]cnc2n1 (tested in a mixture with another compound),–,-4.44% [at 11.4 µM] (inactive)
O=c1c(CCc2ccccc2)nc2cnc(Oc3cccc(Cl)c3)nc2n1C[C@H]1CCCO1,6.31 µM (active),–
CCCSc1nc(NCc2ccco2)c2c3c(sc2n1)COC(C)(C)C3,6.31 µM (active),–
N=C(N)c1ccc(N=Nc2c(O)ccc3c2[nH]c2ccccc23)cc1,–,-5.45% [at 11.4 µM] (inactive)
CCOc1ccc(NC(=O)N(C2CCCCC2)C(C)c2ccncc2)cc1 (centres undefined),3.55 µM (active),–
O=C(Nc1ccc(Nc2ccc3c(c2)C(=O)c2ccccc2C3=O)c2c1C(=O)c1ccccc1C2=O)c1ccccc1,–,-2.6% [at 11.4 µM] (inactive)
Cn1c(=O)c(-c2ccc(Cl)cc2)nc2cnc(Nc3ccccc3)nc21,inactive,–
N=C(N)SCC(=O)O,–,-5.65% [at 11.4 µM] (inactive)
O=C(NC(=S)NNC(=O)c1cccs1)c1ccco1,15.8 µM (active),–
O=C1C2C3C=CC(C3)C2C(=O)N1c1ncn[nH]1 (centres undefined),inactive,–
O=C(CSc1ccc(Cl)cc1)Nc1ccc(N2CCN(C(=O)c3ccc(Cl)cc3)CC2)cc1,5.01 µM (active),–
CC[C@H]1C(=O)OC[C@H]1Cc1cncn1C,inactive,–
COc1ccccc1NC(=O)CN1CCN(CC(=O)Nc2ccc(OCc3ccccc3)cc2)CC1,2.24 µM (active),–
CCN(CC)C[C@@H](O)CN1CCCCc2nc(C)c(C)cc21,–,-1.31% [at 11.4 µM] (inactive)
CCCN(CCC)S(=O)(=O)c1ccc(C(=O)O)cc1,inactive,–
Fc1ccc2c(c1)C(c1ccncc1)=NNC(c1ccc(Cl)cc1)=N2,0.282 µM (active),–
COc1ccc(O[C@H]2C=C[C@@H](c3ccccc3)O[C@H]2COC(=O)N2CCCCC2)cc1,2.51 µM (active),–
Cc1ccc(C(=O)NCCNC(=O)CN2CCOCC2)cc1,inactive,–
CC(=O)Nc1nc(NC(C)=O)c2[nH]c(CO)nc2n1,–,15.3% [at 11.4 µM] (inactive)
O=C1Nc2ccccc2/C1=N/c1sc2c(c1C(=O)NCCc1ccccc1)CCCC2,3.98 µM (active),–
Cc1cc(C)n(-c2nnc(C)n2/N=C/c2ccccc2OCc2ccccc2Cl)n1,8.91 µM (active),–
COCC(C)n1c(C)cc(C(=O)CSc2nnc(Nc3ccccc3F)s2)c1C (centres undefined),11.2 µM (active),–
CCC(C)NS(=O)(=O)c1ccc(NC(=O)CCC2CCCCC2)cc1 (centres undefined),inactive,–

Structure (SMILES),AC50,"activity, negative = inhibition"
N[C@H](C(=O)O)c1cccc(O)c1,inactive,–
CC(C)(C)S(=O)(=O)c1cnc2c(-c3ccc(F)cc3)cnn2c1N,inactive,–
O=C(O)/C(=C\c1ccc(O)cc1)c1cccc2ccccc12,–,-3.39% [at 11.4 µM] (inactive)
CC(C)(C)NC(=O)COC(=O)c1cncc(Br)c1,inactive,–
CCCCCCCCCCCCCCCC(=O)C(F)(F)F,inactive,–
Cc1ccc(Cn2cnc3c(nnn3Cc3ccc(Cl)cc3)c2=O)cc1,inactive,–
O=c1c2ccccc2sc2c(CO)ccc(NCCN3CCCCC3)c12,–,17.3% [at 11.4 µM] (inactive)
O=c1cnc2cnc(Oc3cccc(Cl)c3)nc2n1C1CC1,6.31 µM (active),–
CCCCC(=O)OCc1cn(-c2ccc(Cl)cc2)nn1,17.8 µM (active),–
CCn1c(=O)c2c(O)cc(=O)oc2c2ccccc21,inactive,–
C=CCn1c(SCC(=O)Nc2ncc(Cc3ccc(Br)cc3)s2)nnc1-c1ccncc1,inactive,–
Oc1ccccc1-c1nnc(-c2ccc(C(F)(F)F)cc2)o1,inactive,–
CCCc1nnc(NC(=O)CCC(=O)NCc2ccccc2OC)s1,inactive,–
COc1ccccc1CNc1cc(-c2cccnc2)ncn1,–,-0.576% [at 2.29 µM] (inactive)
CC(C)(C)CC(C)(C)c1ccc(O)c(C[N+](C)(C)[O-])c1,–,0.733% [at 11.4 µM] (inactive)
CCC[C@@H]1C[C@@]1(CCC)C(NS(=O)(=O)c1cccc2cccnc12)c1ccc(Cl)cc1 (some centres undefined),7.94 µM (active),–
CC(C)(C)c1onc(OCP(=O)(O)O)c1C[C@@H](N)C(=O)O,inactive,–
Cc1ccc2nc(-c3ccc(NC(=O)c4ccc(N)cc4)c(S(=O)(=O)O)c3)sc2c1,–,-3.37% [at 11.4 µM] (inactive)
[O-][n+]1c(CN2CCCCC2)nc2cccc3c2c1-c1ccccc1-3,–,-15.3% [at 11.4 µM] (inactive)
O=C(O)[C@H]1CN[C@H](C(=O)O)C1,inactive,–
CCOC(=O)N1CCN(C(=O)c2ccc3nc(SCc4ccc(F)cc4)n(C)c3c2)CC1,1.58 µM (active),–
CCc1cc2c(nc1CC)CCN(CC/C(C)=N/OC[C@@H](O)COCc1ccco1)C2,–,17.1% [at 11.4 µM] (inactive)
CS(=O)(=O)Nc1cccc(-c2cc(NCc3ccccc3)ncn2)c1,–,22.3% [at 2.29 µM] (inactive)
CC(C)OC(=O)C1=C2SCC(=O)N2C(N)=C(C#N)C1,8.91 µM (active),–
Cc1ccc(S(=O)(=O)/N=C(/Nc2c(C)n(C)n(-c3ccccc3)c2=O)c2ccc(Cl)cc2)cc1,11.2 µM (active),–
